# Pf growth 48h = Primary qHTS for delayed death inhibitors of the malarial parasite plastid, 48 hour incubation. P. falciparum luciferase growth in erythrocytes, 48 h. Potency, µM (doses to about 28.7 µM), without a hit: top-dose activity change, negative = inhibition, actives largely listed as inhibitors. 310,000 tested, 5.9% active. AID 504832, 2011; further: on the % scale 0 is the no-effect control and ±100 the full control effect
#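 First compound was added to culture medium, then infected red cells at 0.1% parasitemia and 2% hematocrit (final). After incubation at 37 C under 5% CO2, luciferase detection reagent was dispensed and light output recorded.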
# Vaccinia mCherry = qHTS for Stage-Specific Inhibitors of Vaccinia Orthopoxvirus: mCherry Reporter Primary qHTS | Vaccinia virus mCherry reporter infection, fluorescence | Potency, µM (series often up to 36.5 µM), for the others: at the highest dose activity change, negative = inhibition, actives largely listed as inhibitors | 310,000 tested, 0.63% active | AID 720579, 2013; calls by dose curve; tested in A549 cells; further: on the % scale 0 is the no-effect control and ±100 the full control effect; nearly all actives have a fitted effect of over 35% in size
# Vaccinia Venus = qHTS for Stage-Specific Inhibitors of Vaccinia Orthopoxvirus: Venus Reporter Primary qHTS; Vaccinia virus Venus reporter expression, fluorescence; Potency, µM (top dose mostly 36.5 µM), for the others: at the top dose activity change, negative = inhibition, hits mostly inhibitors; 330,000 tested, 0.46% active; AID 720580, 2013; calls by dose curve; tested in A549 cells; further: on the % scale 0 is the no-effect control and ±100 the full control effect; nearly all actives have a fitted effect of over 30% in size
# NS1 function inh = qHTS Assay for Inhibitors of Influenza NS1 Protein Function; AID 2326, 2010; 270,000 tested, 0.4% active; Potency, µM (series often up to 46.1 µM), for inactives: at the top dose activity, positive = more growth; calls by dose curve; further: actives are rising curves; nearly all actives have a fitted effect of over 50% in size
#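 A cell-based growth assay was used: compounds that relieve NS1-induced slow growth of budding yeast raise OD600. Assay medium was yeast nitrogen base with ammonium sulphate and -URA supplement, pH 6.0, with 2% galactose.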
# Pf growth 96h = Primary qHTS for delayed death inhibitors of the malarial parasite plastid, 96 hour incubation. P. falciparum luciferase reporter growth, 96 h. Potency, µM (titrated, usually from 28.7 µM), for the others: top-dose activity change, negative = inhibition, usual class: inhibitors. 320,000 tested, 6.9% active. AID 504834, 2011; further: on the % scale 0 is the no-effect control and ±100 the full control effect
#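 Erythrocytes infected with luciferase-expressing P. falciparum were dispensed at 2% hematocrit and 0.05% parasitemia (final), then incubated with compounds 96 hours at 37 C in 5% CO2. Luminescence after detection reagent addition reported growth.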
# HCV inh = qHTS Assay for Inhibitors of Hepatitis C Virus (HCV) | Huh7.5.1 HCVcc-Cre infection, luciferase reporter, 44 h | Potency, µM (titrated, usually from 41.8 µM), without a hit: at the highest dose activity change, negative = inhibition, actives largely listed as inhibitors | 340,000 tested, 3.4% active; further: on the % scale 0 is the no-effect control and ±100 the full control effect
#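 Luciferase read-out (15 sec integration) after a 15 min room-temperature substrate step quantifies HCVcc-Cre infection. Cells, 1,000 per well, had compound added 4 h post-plating, then virus at ~0.5 moi, and were cultured 44 h.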
# The depositor's hits bear a star; i = inactive; ? = inconclusive; / = not tested or not shown; [ ] = another dose, or the depositor's remark. Hits are enriched below; roughly 11% of the tested compounds scored in any of these assays. Unless noted, the call rests on the fitted dose curve; in most records, active means well fitted inhibition curve with a large enough effect; inconclusive means small, poorly fitted or top-dose-only effect, or another doubt; inactive means no such curve, though single readings can be large or run the other way. Potency means the concentration at half of the fitted maximal effect.
SMILES,Pf growth 48h,Vaccinia mCherry,Vaccinia Venus,NS1 function inh,Pf growth 96h,HCV inh
CCCCSCCCNC(=O)c1ccc2c(c1)N(CC)C(=O)c1ccccc1S2=O (stereo not given),13µM*,/,/,-1%,5%,-27%
COc1ccccc1CN1CC(C(=O)NCc2cnn(C)c2)CCC1=O (stereo not given),10%,-13%,-12%,11%,6.6µM*,25%
CCOc1ccc(N(Cc2ccc(OC)c(OC)c2)C(=O)c2ccco2)cc1,12µM*,-8%,-8%,0%,15%,-24%
CCOc1ccccc1CN1C(=O)NC2(CCCCCC2)C1=O,6%,-4%,0%,-1%,20%,-11%
CCNc1nc(NC(C)C)nc(N(C#N)C(C)C(=O)N(C)C)n1 (stereo not given),?,0%,-3%,7%,?,1%
Cc1cc(C)c(OCC(=O)N(Cc2ccc(N(C)C)cc2)Cc2ccco2)c(C)c1,/,-15%,-11%,/,/,/
C=CCOC(=O)C1=C(C)NC(SCC(N)=O)=C(C#N)C1c1ccc(C)cc1 (stereo not given),-7%,/,/,1%,?,-14%
NC(=O)c1ccc(NC(=O)CSc2nncn2-c2ccccc2)cc1,5%,8%,1%,9%,17%,-14%
O=C(COC(=O)c1cccc([N+](=O)[O-])c1)c1ccc(OCc2ccccc2)cc1,45%,i,-7%,0%,84%,4%
Cc1ccc(O)c(NC(=O)CSc2n[nH]c(-c3ccccc3)n2)c1,5%,/,/,3%,?,11µM*
COc1ccc(S(=O)(=O)N(Cc2ccccc2)c2ccccc2C(=O)N2CCOCC2)cc1,?,-19%,-20%,-1%,-8%,?
CN(Cc1nc(-c2ccc(Cl)cc2)no1)C(=O)c1ccco1,32%,-18%,-8%,-5%,8%,-27%
O=C(CCCn1nnnc1CN1CCOCC1)N1CCC(c2ccc(F)cc2)C1 (stereo not given),-36%,-14%,-13%,-1%,7.4µM*,0%
Cc1ccc(-c2nnn(CC(=O)N(c3ccccc3)C(C(=O)NC3CCCC3)c3ccncc3)n2)o1 (stereo not given),12%,-13%,-3%,2%,-16%,-10%
CCOC(=O)C1CCN(S(=O)(=O)c2nc3nc(C)cc(C)n3n2)CC1,2%,-5%,-1%,8%,10µM*,5%
CCC[C@@H](CN1CCC[C@H]1CN1C(N)=NC[C@H]1CC(C)C)N1C[C@@H]([C@H](C)CC)N(CCCC2CCCC2)C1=N,/,-1%,-5%,/,/,2.8µM*
Cc1c(-c2ccccc2)cnc2c(C)cccc12,/,/,/,/,/,11µM*
COc1ccccc1-c1c(C)nn2c(N3CCCCCC3)cc(C)nc12,10µM*,?,?,-154%,9.3µM*,13µM*
CCOC(=O)[C@]12CCC=C1N(Cc1ccc(Cl)cc1Cl)C(=O)[C@H](CC(=O)NCCc1ccccc1OC)C2,/,12%,-8%,/,/,/
COc1ccc(CNC(=O)CN2C(=O)NC(C)(c3ccc(C(C)(C)C)cc3)C2=O)cc1 (stereo not given),/,?,-22%,6%,-28%,-16%
CCOc1ccc(NCc2cccn2-c2nnc(N3CCC(C(=O)NCCCN4CCCCC4C)CC3)s2)cc1 (stereo not given),?,/,/,-9%,?,?
O=C(COc1ccccc1)NC1C(=O)N2C(C(=O)O)=C(Cl)CSC12 (stereo not given),0%,-27%,-1%,14%,?,-1%
Cc1ccc(C(=O)Nc2ccccc2N2CCCC2)cc1S(=O)(=O)N1CCOCC1,?,/,/,/,?,-29%
COC(=O)CCC(=O)OC1(C)C(=O)C2=CN(Cc3ccc(OC)cc3)C(c3ccc(OC)cc3)=CC2=C(Br)C1=O (stereo not given),/,-13%,-5%,/,/,-10%
COc1ccc(Nc2nc(-c3ccc(OC)cc3)cs2)cc1,368%,/,/,/,67%,-5%
SMILES,Pf growth 48h,Vaccinia mCherry,Vaccinia Venus,NS1 function inh,Pf growth 96h,HCV inh
CCN1CCc2c(C#N)c(N3CCOCC3)nc(NCc3ccccc3)c2C1,/,-17%,-6%,-2%,18%,?
O=c1cc2c(nn1Cc1c(Cl)cccc1Cl)-c1ccccc1CC2,/,-27%,-18%,-1%,5.2µM*,25µM*
N#CCCN(NC1=NS(=O)(=O)c2ccccc21)C(=O)c1ccccc1Br,15%,i,-7%,3%,3.3µM*,8%
Cc1ccc(NC(=O)c2cc(S(=O)(=O)NCC3CCCO3)ccc2F)cc1 (stereo not given),/,i,-23%,/,/,/
CCOC(=O)CN1C(=O)COc2ccc(C(C)(C)C)cc21,48%,-16%,-5%,-14%,0.47µM*,14%
COC(=O)[C@@]1(Cc2ccc(OC)cc2)[C@H]2c3cc(C(=O)N4CCCC4)n(CCN4CCOCC4)c3C[C@H]2CN1C(=O)c1ccccc1,/,-10%,4%,/,/,/
COC(=O)c1cc(O)cc(OC)c1C(=O)c1c(O)cc(C)cc1O,?,-11%,-2%,5%,5.2µM*,3%
O=C(CSc1nc(-c2ccco2)cc(C(F)(F)F)n1)Nc1ccc(C(=O)N2CCOCC2)cc1,?,/,-23%,-1%,-13%,10µM*
CCCCCn1c(N)c(-c2nc3ccccc3s2)c2c([N+](=O)[O-])nn(CC)c(=O)c21,/,/,/,-5%,5%,11µM*
Cc1ccc(S(=O)(=O)N2CCOCC2)cc1NC(=O)c1cc(-c2ccccn2)nc2ccccc12,9.3µM*,11µM*,?,1%,?,?
Cc1cc(-c2csc(NC(=O)c3ccc(S(=O)(=O)N(C)C)cc3)n2)c(C)n1-c1ccccc1,?,-4%,-13%,29%,10µM*,?
c1ccc(CCc2nn3c(-c4ccncc4)nnc3s2)cc1,?,i,-12%,-34%,-9%,-19%
O=C(NC(=S)NC1CCSC1=O)c1ccc([N+](=O)[O-])cc1 (stereo not given),25%,/,/,9%,10µM*,/
COc1ccc(-c2cccc(C3CC=CC4C3C(=O)N(Cc3ccccc3)C4c3ccc(C(F)(F)F)cc3)c2)cc1 (stereo not given),6.6µM*,-4%,-10%,-5%,7.4µM*,-6%
CC(=O)C1=C(C)NC(SCC(=O)Nc2nc3ccccc3s2)=C(C#N)C1c1ccc(Cl)cc1 (stereo not given),7.4µM*,-3%,-8%,?,6.6µM*,?
CCOC(=O)/C(=C\c1ccc(Cl)cc1)c1nc2sc(C)c(C)c2c(=O)[nH]1,?,?,?,-29%,?,?
C=CCN([C@@H](CC(C)C)C(=O)OC)S(=O)(=O)N(CC=C)[C@@H](CC(C)C)C(=O)OC,4.7µM*,-1%,-12%,/,?,-16%
CNC(=S)N1CCN(c2ccc([N+](=O)[O-])cc2)CC1,?,i,-16%,-1%,13µM*,-5%
O=C(Cc1ccccc1)NCc1ccc2c(c1)OCO2,/,i,-16%,3%,10µM*,15%

# From PubChem
